Assay outcomes: PubChem BioAssay, National Center for Advancing Translational Sciences (NCATS)
D2 PAM-1 – D2 dopamine receptor (human) potentiation. P14416. HEK293 T-REx D2, calcium flux, EC20 dopamine potentiation. potentiation, % at 10 µM. 340,000 compounds, 0.34% hits;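 active = potentiation over 3 SD above the plate norm, cut at about 30% in these data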; also: 0% is about no effect
Target sequence (P14416 whole entry, looked up): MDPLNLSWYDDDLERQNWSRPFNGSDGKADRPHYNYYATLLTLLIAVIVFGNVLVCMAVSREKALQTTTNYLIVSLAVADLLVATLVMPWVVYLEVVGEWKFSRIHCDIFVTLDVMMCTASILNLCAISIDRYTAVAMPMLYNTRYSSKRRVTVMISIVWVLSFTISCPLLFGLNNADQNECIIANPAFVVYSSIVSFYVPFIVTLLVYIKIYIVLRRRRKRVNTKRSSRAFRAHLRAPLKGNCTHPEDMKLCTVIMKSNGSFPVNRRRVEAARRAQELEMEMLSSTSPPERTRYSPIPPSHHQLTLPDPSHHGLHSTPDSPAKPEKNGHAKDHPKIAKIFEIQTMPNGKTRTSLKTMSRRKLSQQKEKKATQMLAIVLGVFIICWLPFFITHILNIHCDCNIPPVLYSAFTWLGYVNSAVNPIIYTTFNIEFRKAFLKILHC
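Primary screen. Calcium kinetics in induced HEK293 T-REx D2 cells: compound pre-addition 180 s, EC20 dopamine, 180 s more.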
D2 ag-1 – activates the human D2 dopamine receptor; P14416; HEK293 T-REx D2 cells, calcium flux agonist mode; activation, % at 2 µM; 340,000 compounds, 0.53% hits; AID 485358;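 active = activation over 3 SD above normal in the single-dose calcium agonist read, cut at about 30% in these data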; also: 0% is about no effect
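In this primary screen, compounds producing a positive calcium signal within 180 s of addition to tetracycline-induced, force-coupled HEK293 Trex D2 cells are flagged; cells are dye-loaded with a no-wash calcium kit beforehand.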
D2 antagonist – D2 dopamine receptor (human) antagonism. 340,000 compounds, 2% hits. AID 485344. inhibition, % at 10 µM. P14416. HEK293 TREx D2 cells, calcium flux, dopamine EC80; in the data active = inhibition above about 30%; inactive = below that, where a call was filed; also: 0% is about no effect
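Tetracycline-induced HEK293 T-REx cells expressing D2 force-coupled to calcium signalling were dye-loaded, exposed to compound for 180 s, then challenged with an EC80 of dopamine; calcium flux was followed kinetically for a further 180 s.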
D2 ag-2 – human D2 receptor agonism in beta-arrestin assay. P14416. DiscoveRx PathHunter D2 beta-arrestin, luminescence, 90 min; 100% = 57 uM dopamine signal. activation, % (no concentration beside the values). 360,000 compounds, 0.084% hits. AID 624465; in the data active = activation above about 40%; inconclusive = between about 15% and that limit
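DiscoveRx PathHunter D2 beta-arrestin cells (2,100/well) attached overnight, then compound-stimulated 90 min at 37 C in HBSS/10 mM HEPES/0.1% Tween-20 buffer; beta-galactosidase complementation read by luminescence after 1 h at ambient temperature. Dopamine 57 uM final (EC100) as control.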
D2 PAM-2 – potentiates the human D2 dopamine receptor allosterically; DiscoveRx D2 beta-arrestin cells, luminescence, 90 min; 100% = 57 uM dopamine signal; P14416; 360,000 compounds, 0.23% hits; potentiation, % (concentration not given with the values); AID 624464; in the data active = potentiation above about 50%; inconclusive = mostly about 30% to 49%
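PathHunter beta-arrestin assay in DiscoveRx D2 cells. Compounds were added with an EC20 of dopamine (50 nM final) for 90 min at 37 deg C. Luminescence was read 1 h after detection reagent, with 57 uM dopamine as the EC100 control.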
D3 arrestin ag – D3 receptor agonism confirmed, beta-arrestin readout; shares compounds with D2 ag-1; DiscoveRx D3 beta-arrestin cells, luminescence, 90 min; Potency, µM (titrated, usually from 76.9 µM), for the others: at the top dose activation, usual class: activators; 2,300 compounds, 4% hits; AID 720506;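 also: potency is read from the fitted curve at half-maximal effect; 100% = dopamine control response; nearly all actives have a fitted effect of over 70% in size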
D2 ag-3 – activates human D2 dopamine receptor in D3 counterscreen; shares compounds with D2 ag-1; DiscoveRx PathHunter D2 beta-arrestin, luminescence, 90 min; response scale: percent relative to full dopamine signal; Potency, µM (titrated, usually from 76.9 µM), inactives show at the top dose activation, hits mostly activators; 2,300 compounds, 5.9% hits; also: potency is read from the fitted curve at half-maximal effect; % of control where 0% means no effect; nearly all actives have a fitted effect of over 70% in size
An asterisk follows results filed as active; ? = inconclusive; · = no result shown. An excerpt weighted towards active compounds, which were near 2.4% of everything screened. Unless noted, calls follow the shape of the dose curve; as a rule, active = well fitted activation curve with a large enough effect; inconclusive = small, poorly fitted or top-dose-only effect; inactive = flat fitted curve, though single readings scatter.

SMILES | D2 PAM-1 | D2 ag-1 | D2 antagonist | D2 ag-2 | D2 PAM-2 | D3 arrestin ag | D2 ag-3
CCOC(=O)N1CCN(C(=O)COC(=O)COc2c(C)cc(C)cc2C)CC1 | · | · | · | -5 | -5 | · | ·
CCCCN1CCNC[C@@H]1c1ccccc1 | 14 | 0 | -8 | -1 | -17 | -4% | -3%
O=C(Nc1cccc(C(=O)N2CCOCC2)c1)c1ccc([N+](=O)[O-])cc1 | -4 | 39* | -1 | 0 | 2 | ? | 3%
COc1ccccc1NS(=O)(=O)c1cc(C(=O)NCC(c2ccco2)N2CCCCC2)ccc1C (stereo not given) | · | · | · | -1 | -39 | · | ·
Cc1nn2c(=O)cc(COC(=O)c3cccs3)nc2s1 | · | 1 | · | · | · | · | ·
O=S1(=O)C=C[C@H](COCc2ccccc2)N1 | · | · | · | -6 | -4 | · | ·
CCOc1ccc(S(=O)(=O)Nc2cccc(C(=O)N3CCN(c4cccc(OC)c4)CC3)c2)cc1 | · | · | · | ? | -20 | ? | 25%
CCNC(=O)C(=O)Nc1ccc([N+](=O)[O-])cc1 | -9 | 25 | -23 | -1 | -10 | -1% | -1%
COc1cc(C(=S)N2CCOCC2)cc(OC)c1OC(=O)c1ccc(C)cc1 | 5 | 0 | 27 | -6 | -2 | 1% | 2%
CCOc1nc(C)ccc1-c1noc(-c2ccco2)n1 | 35* | 0 | -13 | -1 | -10 | · | ·
Clc1ccc(-c2ccc(/C=N/Nc3nncc(-c4ccccc4)n3)o2)cc1 | -3 | 0 | -6 | -3 | -7 | · | ·
Cc1nc2ccn(Cc3ccco3)c(=O)c2cc1C(=O)N1CCN(c2ccccc2F)CC1 | -11 | 1 | · | · | · | · | ·
CN(/N=C/c1cc([N+](=O)[O-])ccc1O)c1ccccc1 | 3 | 3 | 7 | -8 | -18 | · | ·
Cc1cc(Nc2cc(Cl)ccc2C)n2nc(Cc3ccccc3)nc2n1 | -12 | -1 | · | · | · | · | ·
COc1ccc(N2CCN(CCCNS(=O)(=O)c3ccc4c(c3)oc(=O)n4C)CC2)cc1 | -18 | 19 | 30 | 2 | -11 | 9% | 14%
CN(C)Cc1c(C(=O)Nc2ccccc2)[nH]c2ccccc12 | -27 | 0 | 45* | -1 | -28 | -11% | -2%
Nc1c(Cl)ncnc1NCCO | 2 | 1 | -1 | -5 | 4 | · | ·
CC(=O)c1cccc(NS(=O)(=O)c2ccc(N/C=C/C(=O)c3ccc(F)cc3)cc2)c1 | · | · | · | 1 | -2 | · | ·
Cc1cc(C)c(Cn2c(=O)n(CCC(=O)NCCc3ccccc3)c(=O)c3ccccc32)c(C)c1 | 0 | -1 | · | · | · | · | ·
Cc1ccc(C(=O)N2CCN(C34CC5CC(CC(C5)C3)C4)CC2)o1 | · | · | · | 0 | -13 | -2% | 1%
COc1ccc(/C(N)=N/OC(=O)c2ccc(C)c([N+](=O)[O-])c2)cc1OC | 5 | -1 | -4 | -1 | 2 | · | ·
COc1ccc(Cc2nnc(NC(=O)c3c(-c4ccccc4)noc3C)s2)cc1OC | 3 | 2 | 3 | · | · | · | ·
CCN(CC)c1ccc(NC(=O)C(Cc2ccccc2)NS(=O)(=O)c2ccc(Br)s2)c(C)c1 (stereo not given) | 7 | 1 | · | · | · | · | ·
COCCCn1c(SCC(=O)c2c(N)n(C3CC3)c(=O)[nH]c2=O)nnc1-c1ccccc1Cl | · | · | · | -2 | -5 | · | ·
O=C(CCc1ccc(Oc2cc([N+](=O)[O-])cc([N+](=O)[O-])c2)cc1)NC1CCCC1 | -4 | 0 | 5 | ? | 3 | · | ·
SMILES | D2 PAM-1 | D2 ag-1 | D2 antagonist | D2 ag-2 | D2 PAM-2 | D3 arrestin ag | D2 ag-3
COc1ccc(/C=N/NC(=O)c2nnn(-c3nonc3N)c2CN(C)C2CCCCC2)cc1 | -18 | 56* | -3 | -1 | -27 | 0% | -4%
CC(NCc1ccccc1)C1COc2ccccc2O1 (stereo not given) | -19 | 38* | 29 | 4 | -21 | 11% | 4%
Cn1c(=O)oc2cc(S(=O)(=O)NCCN3CCN(c4ccccc4F)CC3)ccc21 | -24 | 55* | 77* | 1 | -8 | 12% | 22%
Cc1cccc(NC(=O)CN2C(=O)COc3ccc(S(=O)(=O)Nc4ccccc4)cc32)c1C | -1 | 0 | · | · | · | · | ·
OCC[C@H]1C[C@@H](O)[C@H](O)[C@@]2(Cc3ccccc3CO2)O1 | 9 | 0 | 0 | -3 | -7 | -5% | -4%
CC(=O)N1CCN(CC(=O)Nc2sccc2C#N)CC1 | 14 | 0 | 8 | -3 | 0 | · | ·
Cc1[nH]n(-c2ccc(F)cc2)c(=O)c1/C=N/c1sc2c(c1C#N)CCCC2 | -13 | 53* | 11 | 5 | -13 | ? | 15%
NNc1nc(Nc2ccc([N+](=O)[O-])cc2)nc(N2CCCCCC2)n1 | 5 | 2 | -2 | -2 | -36 | · | ·
COc1ccc(CNc2nc(NCc3ccc(OC)cc3)n(C(=O)c3ccncc3)n2)cc1 | 8 | 1 | 3 | -2 | -10 | · | ·
COc1ccc(OCCCC(=O)NNC(=O)CCN2CCN(c3ccccc3)CC2)cc1 | -24 | 83* | 71* | 7 | -8 | 19% | 15%
Cc1ccc(C)c(N2CCN(C(=O)c3cc(S(=O)(=O)N4CCC(C)CC4)cn3C)CC2)c1 | 8 | 0 | · | · | · | · | ·
Cn1c(=O)c2cc(S(=O)(=O)NCCC(=O)N3CC=C(c4ccccc4)CC3)ccc2n(C)c1=O | -20 | 3 | 3 | -2 | -11 | · | ·
CC(=O)c1cccc(S(=O)(=O)N2CCN(CCOc3ccccc3)CC2)c1 | -22 | 49* | 1 | 3 | -12 | ? | 15%
Cc1ccc(Cl)cc1NC(=O)CCn1c(=O)c2cccn2c2cccnc21 | 2 | -1 | · | · | · | · | ·
N/C(=N\OC(=O)c1ccccc1Cl)c1ccc(Cl)cc1 | · | · | · | ? | 26 | · | ·
COc1cc(NC(=O)C2CCC(CNc3c(N4CCCCC4)c(=O)c3=O)CC2)cc(OC)c1 (stereo not given) | 4 | · | · | 5 | -1 | · | ·
Cc1ccc(-c2cc(NC(=O)C(C)Oc3ccccc3F)on2)cc1 (stereo not given) | -11 | 0 | · | · | · | · | ·
Cc1ccccc1C(=O)NN1CCOCC1 | -2 | 1 | -7 | 1 | 6 | · | ·
